Source: PubChem BioAssay
Calls of active or inactive are those of the source. Unless noted, no rule for the calls is given here.

What was measured:
[1] = test system: Wnt5a (protein binding on small-molecule microarray); experiment: Wnt5a binders on small-molecule microarray, primary screen, biophysical, 635/667 nm fluorescence (AID 1142); settings: 635 nm fluorescence, higher = more signal;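 also: fluorescence read at 667 nm with signal to noise per printed feature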
[2] = cell viability in Huh7 cells, primary screen, cytotoxicity control for HCV replication inhibitor project, CellTiter-Glo luminescence, basal, 48 h (AID 1143); settings: Huh7 HCV replicon, higher = more signal, called active from +8 up or from −8 down;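 also: Huh7 hepatoma cells carrying a hepatitis C replication reporter with no stimulus; test concentration not given here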
[3] = P. aeruginosa biofilm formation inhibitors, primary screen, PAO1 strain, BacTiter-Glo luminescence, LB-PBS (AID 1144); settings: 12 h, higher = more signal
[4] = CREB reporter modulators without forskolin, primary screen, cell-based, PC12, CRE-LacZ reporter, unstimulated (AID 1145); settings: no forskolin, luminescence, 4.5 h, higher = more signal, called active from +8 up or from −8 down
[5] = CREB reporter modulators under forskolin, primary screen, cell-based, PC12, CRE-LacZ reporter, forskolin-stimulated (AID 1146); settings: luminescence, 4.5 h, higher = more signal, called active from +8 up or from −8 down;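 also: PC12 cells with 6xCRE LacZ reporter stimulated by forskolin 10 µM; beta-galactosidase reporter signal reflecting CREB driven transcription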
[6] = target: Streptavidin (Streptomyces avidinii) (UniProt P22629); experiment: streptavidin binders on small-molecule microarray, primary screen, artefact control for SMM compound annotation, biophysical, 635/667 nm fluorescence (AID 1147); settings: streptavidin binding, higher = more signal;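 also: signal reflects streptavidin binding to arrayed compounds as a control protein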
[7] = small-molecule binders of probe aInhba, primary screen, biochemical, small-molecule microarray, 635/667 nm fluorescence (AID 1148); settings: higher = more signal;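 also: score merges 667nm spot fluorescence with signal-to-noise for antibody binding to printed compounds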
Torsin-1A (Homo sapiens) [8] = target: Torsin-1A (Homo sapiens) (UniProt O14656); experiment: torsin A binders from cell lysate, primary screen, small-molecule microarray, wild-type, 635/667 nm (AID 1149); settings: COS7 hTOR1A-WT lysate, 635 nm fluorescence, higher = more signal
Torsin-1A (Homo sapiens) [9] = target: Torsin-1A (Homo sapiens) (UniProt O14656); experiment: small-molecule binders of mutant TOR1A in lysate, primary screen, cell lysate, small-molecule microarray, COS7 lysate, 635/667 nm fluorescence (AID 1150); settings: COS7 hTOR1A mutant lysate, 635 nm fluorescence, higher = more signal;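 also: score pools 667 nm emission and signal to noise measuring lysate protein binding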
[10] = test system: Sonic hedgehog protein (Shh); experiment: small-molecule binders of Shh protein, primary screen, biochemical, small-molecule microarray, 635/667 nm fluorescence (AID 1151); settings: small-molecule microarray binding, 635 nm fluorescence; higher = more signal;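 also: Shh protein binding to compounds spotted on small-molecule microarray slides; score combines spot fluorescence intensity with signal-to-noise across triplicate slides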
[11] = E. coli DRC41 culture turbidity changes, primary screen, E. coli filamentation inducer project, strain DRC41, OD650, 48 h (AID 1152);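 also: E. coli MC1000 strain DRC41 lacking acrAB efflux pump and sulA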; settings: E. coli DRC41 (acrAB sulA), higher = more signal, called active from +8 up or from −8 down
[12] = small-molecule binders of probe aLefty1, primary screen, biochemical, small-molecule microarray, 635/667 nm fluorescence (AID 1153); settings: higher = more signal;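 also: score merges spot fluorescence with signal-to-noise ratio from the scanned slide images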
[13] = PSAC antagonists in infected red cells, primary screen, cell-based, P. falciparum Indochina, OD700, 1 h (AID 1154); settings: P. falciparum Indochina infected RBC osmotic lysis, higher = more signal, called active from +8 up or from −8 down
[14] = PSAC antagonists in infected red cells, primary screen, cell-based, P. falciparum Indochina, OD700, 2 h (AID 1155);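 also: lysis reports solute entry through the parasite surface anion channel PSAC; channel blockers reduce lysis of infected cells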; settings: P. falciparum Indochina infected erythrocytes, osmotic lysis OD700; higher = more signal, called active from +8 up or from −8 down
[15] = osmotic lysis modulators in infected erythrocytes, primary screen, PSAC antagonist project, cell-based, P. falciparum Indochina, OD700, 3 h (AID 1156); settings: higher = more signal, called active from +8 up or from −8 down
[16] = PSAC antagonists in infected red cells, primary screen, cell-based, P. falciparum Indochina, OD700, 18 h (AID 1157); settings: P. falciparum Indochina infected erythrocytes, osmotic lysis OD700, 18 h; higher = more signal, called active from +8 up or from −8 down
[17] = modulators of S6 phosphorylation in cells, primary screen, cell-based, A549, cytoblot, luminescence, serum-stimulated (AID 1158); settings: A549 phospho-S6 cytoblot, 5 h, higher = more signal;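 also: serum-stimulated A549 lung adenocarcinoma cells; signal is phosphorylated S6 detected by cytoblot immunostaining with HRP secondary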
[18] = target: NADPH oxidase 2 (Homo sapiens) (UniProt P04839); experiment: NOX2-dependent H2O2 signal modulators, primary screen, NOX inhibitor project, cell-based, HEK293-NOX2, PMA-stimulated, Amplex Red fluorescence (AID 1159); settings: 45 min, higher = more signal, called active from +8 up or from −8 down; also: test concentration not given here
[19] = target: NADPH oxidase 4 (Homo sapiens) (UniProt Q9NPH5); experiment: NOX4-dependent H2O2 signal modulators, primary screen, NOX inhibitor project, cell-based, HEK293-NOX4, tetracycline-induced, Amplex Red fluorescence (AID 1160); settings: 45 min, higher = more signal, called active from +8 up or from −8 down
[20] = target: NADPH oxidase 5 (Homo sapiens) (UniProt Q96PH1); experiment: NOX5-dependent H2O2 signal modulators, primary screen, NOX inhibitor project, cell-based, HEK293-NOX5, Amplex Red fluorescence (AID 1161); settings: HEK293-NOX5, ionomycin, 45 min, higher = more signal
Chain of NADPH oxidase 5 (Homo sapiens) (Q96PH1 whole entry, looked up): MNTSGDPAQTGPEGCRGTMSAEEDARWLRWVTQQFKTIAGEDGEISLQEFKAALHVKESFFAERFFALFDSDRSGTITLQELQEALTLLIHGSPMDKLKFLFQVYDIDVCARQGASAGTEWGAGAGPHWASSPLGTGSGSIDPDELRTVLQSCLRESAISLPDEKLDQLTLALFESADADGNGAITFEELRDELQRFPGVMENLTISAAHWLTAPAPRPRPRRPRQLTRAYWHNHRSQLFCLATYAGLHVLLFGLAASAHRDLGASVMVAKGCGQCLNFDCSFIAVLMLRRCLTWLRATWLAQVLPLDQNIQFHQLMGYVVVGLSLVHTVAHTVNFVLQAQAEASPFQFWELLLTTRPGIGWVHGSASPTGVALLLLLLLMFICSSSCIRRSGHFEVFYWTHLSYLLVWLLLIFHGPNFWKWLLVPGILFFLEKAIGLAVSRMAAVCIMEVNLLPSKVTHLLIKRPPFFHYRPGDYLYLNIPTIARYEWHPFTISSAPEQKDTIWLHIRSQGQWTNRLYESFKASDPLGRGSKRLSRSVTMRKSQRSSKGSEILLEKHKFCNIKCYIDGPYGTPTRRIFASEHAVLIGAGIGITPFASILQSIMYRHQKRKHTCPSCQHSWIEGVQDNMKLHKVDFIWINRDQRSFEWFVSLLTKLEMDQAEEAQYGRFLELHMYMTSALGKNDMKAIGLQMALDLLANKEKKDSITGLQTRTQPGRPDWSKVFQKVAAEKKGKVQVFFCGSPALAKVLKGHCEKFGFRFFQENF

Chain of Streptavidin (Streptomyces avidinii) (P22629 whole entry, looked up): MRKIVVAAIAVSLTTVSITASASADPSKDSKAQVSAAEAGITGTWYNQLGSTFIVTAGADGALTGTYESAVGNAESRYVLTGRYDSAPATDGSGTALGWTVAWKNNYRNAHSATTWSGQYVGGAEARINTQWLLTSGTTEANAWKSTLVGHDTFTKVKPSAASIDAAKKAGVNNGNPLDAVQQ
Chain of NADPH oxidase 2 (Homo sapiens) (P04839 whole entry, looked up): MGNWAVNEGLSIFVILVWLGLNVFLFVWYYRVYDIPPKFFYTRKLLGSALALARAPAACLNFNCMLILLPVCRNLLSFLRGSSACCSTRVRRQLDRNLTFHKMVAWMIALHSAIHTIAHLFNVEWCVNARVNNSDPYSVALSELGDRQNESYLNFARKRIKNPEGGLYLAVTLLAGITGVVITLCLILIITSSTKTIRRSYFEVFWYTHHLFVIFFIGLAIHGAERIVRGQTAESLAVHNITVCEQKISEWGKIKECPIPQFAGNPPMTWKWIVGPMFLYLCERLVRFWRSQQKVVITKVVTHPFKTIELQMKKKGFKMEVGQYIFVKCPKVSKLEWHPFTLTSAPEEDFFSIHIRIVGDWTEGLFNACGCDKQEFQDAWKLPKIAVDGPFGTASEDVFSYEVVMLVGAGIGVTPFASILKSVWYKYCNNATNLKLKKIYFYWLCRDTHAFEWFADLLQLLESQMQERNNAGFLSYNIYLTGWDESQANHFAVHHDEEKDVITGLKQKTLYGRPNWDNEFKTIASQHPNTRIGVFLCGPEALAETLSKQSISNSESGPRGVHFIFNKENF
Chain of Torsin-1A (Homo sapiens) (O14656 whole entry, looked up): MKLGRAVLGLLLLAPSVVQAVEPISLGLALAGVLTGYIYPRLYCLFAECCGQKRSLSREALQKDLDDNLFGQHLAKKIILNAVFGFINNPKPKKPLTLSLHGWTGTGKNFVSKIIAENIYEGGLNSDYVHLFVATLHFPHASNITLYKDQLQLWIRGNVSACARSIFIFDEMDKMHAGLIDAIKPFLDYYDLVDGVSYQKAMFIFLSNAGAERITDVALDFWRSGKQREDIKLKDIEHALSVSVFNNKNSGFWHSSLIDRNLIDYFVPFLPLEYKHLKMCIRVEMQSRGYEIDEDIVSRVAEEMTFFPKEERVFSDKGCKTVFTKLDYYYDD
Chain of NADPH oxidase 4 (Homo sapiens) (Q9NPH5 whole entry, looked up): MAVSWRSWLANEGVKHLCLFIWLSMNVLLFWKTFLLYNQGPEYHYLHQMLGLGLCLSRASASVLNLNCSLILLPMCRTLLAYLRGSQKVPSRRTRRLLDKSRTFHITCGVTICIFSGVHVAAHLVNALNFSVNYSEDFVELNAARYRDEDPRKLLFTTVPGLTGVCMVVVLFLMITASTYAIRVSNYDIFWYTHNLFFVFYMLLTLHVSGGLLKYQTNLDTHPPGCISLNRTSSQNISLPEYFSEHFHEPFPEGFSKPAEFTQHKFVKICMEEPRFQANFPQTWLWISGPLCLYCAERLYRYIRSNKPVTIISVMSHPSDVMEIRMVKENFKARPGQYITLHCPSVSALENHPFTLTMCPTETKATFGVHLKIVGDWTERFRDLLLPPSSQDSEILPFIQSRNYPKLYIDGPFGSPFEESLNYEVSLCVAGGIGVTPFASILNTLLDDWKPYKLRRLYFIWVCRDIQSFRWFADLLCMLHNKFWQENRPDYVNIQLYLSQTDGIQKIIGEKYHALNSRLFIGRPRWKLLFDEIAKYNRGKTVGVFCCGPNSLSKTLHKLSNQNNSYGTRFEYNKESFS

Row | Structure (SMILES) | composite z-score [1] | z-score [2] | z-score [3] | z-score [4] | z-score [5] | composite z-score [6] | composite z-score [7] | composite z-score (Torsin-1A (Homo sapiens) [8]) | composite z-score (Torsin-1A (Homo sapiens) [9]) | composite z-score [10] | z-score [11] | composite z-score [12] | z-score [13] | z-score [14] | z-score [15] | z-score [16] | z-score [17] | z-score [18] | z-score [19] | z-score [20]
1 | Cc1ccc(NN2C(C(O)c3c(F)cccc3Cl)C=CC3C(=O)N(C4CCCCC4)C(=O)C32)cc1 (stereo not given) | 0.361 | -3.26 (inactive) | -0.933 (inactive) | -0.0787 (inactive) | 0.355 (inactive) | 1.75 | -0.0675 | 0.0334 | 0.448 | -0.216 | 0.0905 (inactive) | 0.23 | 12.9 (active) | 1.86 (inactive) | 2.45 (inactive) | 0.902 (inactive) | -0.319 | -1.41 (inactive) | -0.336 (inactive) | -1.67
2 | Cc1ccc(S[C@]2(C(=O)NCc3ccccc3)CC(=O)N(C3CCCCC3)[C@@H]2c2ccc(CO)cc2I)cc1 | 0.301 | -4.53 (inactive) | -0.183 (inactive) | 0.389 (inactive) | 1.01 (inactive) | 1.5 | -0.0221 | 0.0358 | 0.944 | 0.259 | -0.148 (inactive) | -0.142 | 5.8 (inactive) | 1.34 (inactive) | 1.04 (inactive) | 0.841 (inactive) | 0.0194 | -0.031 (inactive) | 0.193 (inactive) | 1.79
3 | COc1ccc([Si](C)(C)[C@@H]2[C@@H](CCO)O[C@]3(C(=O)N(Cc4ccccc4)c4ccc(NC(=O)[C@H](C)O)cc43)[C@H]2C)cc1 | 0.514 | -7.95 (inactive) | -1.07 (inactive) | 12.2 (active) | -0.161 (inactive) | 0.753 | 0.108 | 1.05 | 0.854 | 1.95 | 0.573 (inactive) | 0.621 | 12.8 (active) | 2.77 (inactive) | -0.919 (inactive) | 1.92 (inactive) | 0.402 | 0.77 (inactive) | 0.452 (inactive) | 1.8
4 | COCC(=C=CC[C@H](O)c1ccccc1OCCO)C[C@H](O)c1ccccn1 | 0.0611 | -0.0701 (inactive) | -0.214 (inactive) | 1.04 (inactive) | 0.126 (inactive) | -0.303 | -0.154 | -0.556 | 0.71 | 0.43 | 0.769 (inactive) | -0.224 | 3.61 (inactive) | 1.12 (inactive) | 1.74 (inactive) | 0.382 (inactive) | 0.658 | 0.251 (inactive) | -0.831 (inactive) | -0.926
5 | [N-]=[N+]=Nc1ccccc1C[C@]1(C(=O)NCCN2CCOCC2)COC(c2ccc(OCCCO)cc2)=N1 | 0.898 | -1.06 (inactive) | 0.783 (inactive) | 0.754 (inactive) | 1.45 (inactive) | 1.25 | 0.0497 | 0.707 | 1.75 | 0.0324 | 1.87 (inactive) | 0.111 | 21.5 (active) | 4.14 (inactive) | 2.57 (inactive) | 0.913 (inactive) | 0.148 | 2.89 (inactive) | 1.12 (inactive) | -0.481
6 | CCOC(=O)C[C@H]1[C@H](OC(=O)c2ccc(C(=O)c3ccccc3)cc2)[C@@H](NC(=O)c2ccc(-c3ccccc3)cc2)c2cc(OCCCO)ccc2N1C(=O)Cc1ccc(OC)cc1 | 0.0266 | 0.128 (inactive) | -0.271 (inactive) | -0.0989 (inactive) | -0.539 (inactive) | 0.324 | 0.0569 | -0.0633 | 0.022 | -0.235 | 0.548 (inactive) | 0.344 | 11.8 (active) | 1.62 (inactive) | -0.455 (inactive) | 0.429 (inactive) | 0.53 | -0.44 (inactive) | 0.397 (inactive) | 0.501
7 | [N-]=[N+]=Nc1ccccc1[C@@H]1OC(c2ccc(OCCCO)cc2)=N[C@]1(Cc1ccccc1)C(=O)O | 0.343 | -0.626 (inactive) | 0.693 (inactive) | 1.05 (inactive) | -1.43 (inactive) | 0.723 | 0.207 | 0.0692 | 0.285 | -0.0767 | 0.78 (inactive) | 0.433 | 33.2 (active) | 30 (active) | 3.46 (inactive) | 8.04 (active) | -0.465 | -1.61 (inactive) | 1.27 (inactive) | -0.586
8 | C=CCNC(=O)[C@@H]1[C@H]2C(=O)O[C@H](c3ccccc3)[C@H](c3ccccc3)N2[C@H](c2ccccc2OCCO)[C@@]12C(=O)Nc1ccc(C#CCC(C(=O)OC)C(=O)OC)cc12 | 0.0142 | -6.3 (inactive) | 0.616 (inactive) | -0.191 (inactive) | -1.03 (inactive) | 0.0625 | 0.84 | 0.834 | 0.566 | 0.499 | -0.79 (inactive) | 0.666 | 4.93 (inactive) | 1.81 (inactive) | 0.622 (inactive) | 1.36 (inactive) | -0.304 | 0.21 (inactive) | 0.161 (inactive) | 1.98
